Bioassay records: PubChem BioAssay, several laboratories
hgDAF-12 ag – activates the H. glycines DAF-12 receptor ligand-binding domain. HEK293 GAL4-hgDAF12 UAS-luciferase reporter, agonist luminescence; normalized to butyrate control. activation, % at 6.8 µM. actives 1.8% (n = 370,000). AID 687014;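 active = activation above a cutoff set at the mean of all screened compounds plus 3 SD, cut at about 10% in these data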;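 note: 0% = DMSO wells and 100% = sodium butyrate wells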
DAX1 inh-1 – inhibits human nuclear receptor DAX1 | HEK293 Gal4-DAX1 luciferase reporter, luminescence | P51843 | actives 0.99% (n = 340,000) | inhibition, % at 6.75 µM;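 active = inhibition above the mean over all tested compounds plus 3 SD, cut at about 4.2% in these data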;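 note: 0% = DAX1-transfected cells with DMSO and 100% = empty-vector control cells with DMSO; inhibition shows as a rise in luminescence from relieved DAX1 repression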
Target sequence (P51843 207-470 limits assumed): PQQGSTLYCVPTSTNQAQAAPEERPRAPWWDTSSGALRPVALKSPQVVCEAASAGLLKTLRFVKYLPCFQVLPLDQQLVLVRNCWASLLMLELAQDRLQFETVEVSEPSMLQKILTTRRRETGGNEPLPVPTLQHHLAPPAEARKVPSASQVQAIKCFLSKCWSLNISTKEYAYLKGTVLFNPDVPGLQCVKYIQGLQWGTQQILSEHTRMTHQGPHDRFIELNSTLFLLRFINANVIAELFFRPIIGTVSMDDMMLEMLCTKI
DAX1 inh-2 – inhibitors of DAX1 repression of SF-1 activated StAR promoter; HEK293T StAR-luciferase reporter, SF-1/DAX-1 repression relief; inhibition, % at 6.8 µM; actives 1.1% (n = 370,000);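 active = inhibition above the mean over all tested compounds plus 3 SD, cut at about 3.6% in these data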;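 note: 0% = DAX-1 cells with DMSO and 100% = cells lacking DAX-1 with DMSO; higher inhibition means more luminescence from relief of DAX-1 repression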
hcDAF-12 act – activates DAF-12 receptor from parasite H. contortus. HEK293 hcDAF-12 lit1-tk-luc reporter, luminescence; 0% DMSO, 100% Δ7-dafachronic acid. actives 1.4% (n = 370,000). activation, % at 6.8 µM;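 active = activation above the mean of all tested compounds plus 3 SD, cut at about 5.5% in these data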;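 note: 100% = response to 3 µM Δ7-dafachronic acid high control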
ssDAF-12 act – activates DAF-12 receptor from parasite S. stercoralis | HEK293 ssDAF-12/GRIP1 lit1-tk-luc reporter, luminescence; % of 3 µM dafachronic acid response | activation, % at 6.8 µM | AID 652126 | actives 1% (n = 370,000);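 active = activation above the mean over all tested compounds plus 3 SD, cut at about 0.9% in these data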;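 note: 0% = DMSO-only wells and 100% = 3 µM delta7-dafachronic acid wells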
NR1D1 modulator – modulators of human Rev-erb alpha DNA binding | P20393 | Rev-erbα–FITC-DNA binding, fluorescence polarization, 90 min | activity, % at 10 µM | actives 0.79% (n = 370,000);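 active = activity above about 14%, limit read from the data; passing the limit was not always enough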;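 note: 0% = DMSO wells with 35 nM protein and 100% = DMSO wells with 750 nM protein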
Rev-erbA confirm – confirmation of modulators of human Rev-erb alpha DNA binding; shares compounds with NR1D1 modulator; Rev-erb alpha FITC-DNA binding, fluorescence polarization, 90 min; activation, % at 25 µM; actives 61% (n = 3,000); AID 1259319;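 active = activation at or above a set limit, or at least 3 SD above the negative control mean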;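 note: 0% = 35 nM protein with DMSO and 100% = 750 nM protein high control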
RORg DNA counter – affects RORgamma DNA binding in a Rev-erb alpha counter-screen; shares compounds with NR1D1 modulator; purified RORgamma protein-FITC-DNA binding, fluorescence polarization; IC50, µM; actives 8% (n = 910); AID 1259320;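 active = Compounds whose fitted half-maximal concentration for disrupting protein-DNA binding is below 10 micromolar; the record names Rev-erb in its text, so the target is in doubt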
Active calls of the source: *; i = inactive; . = no result given. Hits are enriched below; roughly 4.8% of the tested compounds scored in any of these assays.

SMILES	hgDAF-12 ag	DAX1 inh-1	DAX1 inh-2	hcDAF-12 act	ssDAF-12 act	NR1D1 modulator	Rev-erbA confirm	others
CCc1cc2ccc(OC)cc2nc1SCC(=O)Nc1cc(C)on1	0	-1	0	0	-2	75*	57*	RORg DNA counter=>40
CC(NC(=O)CN1C(=O)NC2(CCCCCCC2)C1=O)c1ccccc1 (stereo not drawn)	-1	0	-1	2	0	6	.
O=C(Nc1nnc(C2CCCCC2)s1)c1ccc(Br)s1	1	2	-1	-2	-2	95*	82*	RORg DNA counter=>40
COc1ccc(C(=O)c2ccc(N3CCN(C(=O)c4ccc(F)cc4)CC3)c(F)c2)cc1Br	1	1	0	-1	-1	28*	24*
COc1cc2c3nnc(-c4ccc(F)cc4)c-3cn(Cc3ccccc3)c2cc1OC	-1	1	0	0	0	43*	45*	RORg DNA counter=>40
Cc1ccnc(NS(=O)(=O)c2ccc(NC(=O)c3cc(-c4ccc(Br)cc4)nc4ccccc34)cc2)n1	-1	1	0	1	-2	39*	17*
CCOC(=O)[C@@]12CCCC3=C1N(CCC3)C(=O)[C@H]2CC(=O)N1CCCC1	-2	.	-1	-3	-2	3	.
COc1cccc(CNC(=O)C[C@H]2CC[C@H]3[C@@H](COc4ccc(NC(=O)c5cccs5)cc4C(=O)N3C)O2)c1	7	.	0	-1	-1	60*	43*	RORg DNA counter=>40
COC(=O)C1CN(Cc2ccccc2)CCS(=O)(=O)N1Cc1cn(Cc2cccc(Cl)c2)nn1 (stereo not drawn)	1	.	-2	0	-2	1	.
CC(NC(=O)C=Cc1ccco1)C(=O)NC(Cc1ccccc1)C(N)=O (stereo not drawn)	5	.	0	0	-1	-3	.
CCC(C)(C)C1CCc2c(sc(NC(=O)c3ccoc3C)c2C(N)=O)C1 (stereo not drawn)	-3	0	0	-1	-1	3	.
CCOc1ccc(CCNC(=O)Cn2ncn3nc(-c4ccc(OC)cc4)cc3c2=O)cc1OCC	-3	0	0	-1	-1	23*	-2
COC(=O)c1sc(C(F)(F)F)c(-c2ccccc2)c1S(=O)(=O)N1CCCC1	-2	-1	0	-1	-1	24*	27*
CCN1/C(=C/C=C/c2oc3ccc(-c4ccccc4)cc3[n+]2CC)Oc2ccc(-c3ccccc3)cc21	-14	-2	-7	-6	-3	139*	135*	RORg DNA counter=i
Cc1nn2c3c(cnc2c1-c1ccccc1)C(=O)CC(c1ccccc1)C3 (stereo not drawn)	1	0	0	0	-2	39*	19*
COc1cc(C(=O)NCc2ccc(-c3nc4ccccc4s3)cc2)cc(OC)c1OC	6	0	1	4	0	38*	32*	RORg DNA counter=i
CCCn1c(SCN2C(=O)c3ccccc3C2=O)nc2cc(Cl)ccc2c1=O	-1	2	0	-2	-1	39*	-40
CC1(C)C=C2C(=NN(c3ccccc3)C(N)=C2C#N)CO1	-3	0	0	1	-2	19*	11
Cc1cc(NC(=O)c2cc(-c3ccccn3)nc3ccc(Br)cc23)no1	0	0	0	3	-1	18*	22*
c1ccc(-c2cnn3c(-c4ccccc4)c(-c4ccccc4)nc3n2)cc1	-1	0	0	0	-1	123*	8
O=S(=O)(c1ccc(Cl)cc1)N1CCCCCC1	0	0	1	0	-1	-3	.
O=C(CCCn1c(=O)c2cccn2c2cccnc21)NCc1cccc(Br)c1	-1	0	0	-1	-1	45*	19*
COc1cccc(-c2ccc(CC[C@H]3O[C@H]4CC[C@H](CO)O[C@H]4C[C@H]3NS(C)(=O)=O)cc2)c1	0	.	0	-1	-1	5	.
CN[C@H]1C[C@H]2c3[nH]c4c(-c5ccc6c(c5)OCO6)cccc4c3CCN2C(=O)[C@H]1[C@H](C)O	1	.	0	-2	0	-8	.
CC(=O)Nc1ccc(SCC(=O)c2cc(C)n(-c3ccccc3)c2C)cc1	-10	1	-2	-6	-2	1	.
SMILES	hgDAF-12 ag	DAX1 inh-1	DAX1 inh-2	hcDAF-12 act	ssDAF-12 act	NR1D1 modulator	Rev-erbA confirm	others
Nc1[nH]n(-c2ccccc2)c(=O)c1N=Nc1ccc2c(c1)OCO2	3	0	1	-1	-2	5	.
CCCCOc1ccc(C(=O)n2ccc3ccc(-c4ccc5ccn(Cc6ccccc6)c5c4)cc32)cc1	3	.	-1	-1	-1	40*	45*	RORg DNA counter=>40
O=C(Nc1ccon1)c1sc2cc(F)ccc2c1Cl	5	4	1	4	0	34*	22*
COc1ccc(-c2cc(C3CC3)nc(SCC(=O)c3cccs3)c2C#N)cc1	-1	0	0	-3	-1	88*	110*	RORg DNA counter=>40
O=C(Nc1nnc(SCc2ccccc2)s1)c1cc2c(s1)CCCC2	3	2	0	1	-1	52*	34*	RORg DNA counter=i
COC(=O)C1=CN(c2ccc(N3CCOCC3)cc2)C(N)=C(C#N)C1c1cccc(F)c1 (stereo not drawn)	3	.	2	0	-2	24*	8
CN(CC(=O)Nc1ccc(F)cc1)C(=O)CCc1nc2sc3c(c2c(=O)[nH]1)CCCC3	-1	0	-1	-1	-1	16	.
COC(=O)Cn1c(=NC(=O)c2nc3ccccc3s2)sc2cc(S(C)(=O)=O)ccc21	2	.	0	5	-1	78*	59*	RORg DNA counter=1*
O=C(NCc1ccc(-c2nc3ccccc3s2)cc1)c1ccc(Br)o1	2	1	0	-1	-1	21*	13
COc1ccc(OCC2CN(Cc3ccccc3)S(=O)(=O)CCO2)cc1 (stereo not drawn)	-4	.	0	-1	0	0	.
CCOC(=O)CSc1nc2cc(C)cc(C)c2cc1C#N	-1	0	0	-1	-1	21	.
COC(=O)c1cc2c(c3c4cc(C)ccc4n(S(=O)(=O)c4cccc(C)c4)c13)C(=O)N(Cc1ccc(N(C)C)cc1)C2	4	.	-1	0	-1	5	.
N#Cc1c(N)nc(Sc2ccc(Cl)cc2)c(C#N)c1-c1ccccc1Cl	-1	-3	0	-2	-2	64*	43*	RORg DNA counter=i
O=C(CN1C(=O)NC(Cc2ccccc2)C1=O)Nc1ccc(F)c(Cl)c1 (stereo not drawn)	0	0	-1	0	0	5	.
CCCCCCCCCCCCCCCCCC(=O)OCC(O)[C@H]1OC[C@H](O)[C@H]1O (stereo partly drawn)	.	.	.	.	.	1	.
Cn1c(O)c(N=NC(=O)CNC(=O)c2ccco2)c2ccccc21	0	-1	-1	1	0	0	.
COCCn1c(SCC(=O)NCCc2ccccc2)nc2c([nH]c3ccccc32)c1=O	.	0	.	.	.	.	.
CN(CC(=O)Nc1ccccc1C(F)(F)F)C(=O)CCc1nc2sc3c(c2c(=O)[nH]1)CCCC3	0	0	0	0	-1	30*	22*
